{"source": "paper PMC4336329", "about": "(PLoS ONE, 2015)", "note": "The campaign covered roughly 310,000 compounds. About 14,000 (4.5%) showed an effect of 50% or more. The effect is printed as a negative number. For the sample, strong results were picked, then their nearest neighbours and some compounds at random.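 Also: peak tail current of the secondary pulse compared with the same well before compound.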", "data": [{"target": "human ether-à-go-go-related gene (hERG) potassium channel (human, UniProt Q12809)", "sequence (Q12809 whole entry, looked up)": "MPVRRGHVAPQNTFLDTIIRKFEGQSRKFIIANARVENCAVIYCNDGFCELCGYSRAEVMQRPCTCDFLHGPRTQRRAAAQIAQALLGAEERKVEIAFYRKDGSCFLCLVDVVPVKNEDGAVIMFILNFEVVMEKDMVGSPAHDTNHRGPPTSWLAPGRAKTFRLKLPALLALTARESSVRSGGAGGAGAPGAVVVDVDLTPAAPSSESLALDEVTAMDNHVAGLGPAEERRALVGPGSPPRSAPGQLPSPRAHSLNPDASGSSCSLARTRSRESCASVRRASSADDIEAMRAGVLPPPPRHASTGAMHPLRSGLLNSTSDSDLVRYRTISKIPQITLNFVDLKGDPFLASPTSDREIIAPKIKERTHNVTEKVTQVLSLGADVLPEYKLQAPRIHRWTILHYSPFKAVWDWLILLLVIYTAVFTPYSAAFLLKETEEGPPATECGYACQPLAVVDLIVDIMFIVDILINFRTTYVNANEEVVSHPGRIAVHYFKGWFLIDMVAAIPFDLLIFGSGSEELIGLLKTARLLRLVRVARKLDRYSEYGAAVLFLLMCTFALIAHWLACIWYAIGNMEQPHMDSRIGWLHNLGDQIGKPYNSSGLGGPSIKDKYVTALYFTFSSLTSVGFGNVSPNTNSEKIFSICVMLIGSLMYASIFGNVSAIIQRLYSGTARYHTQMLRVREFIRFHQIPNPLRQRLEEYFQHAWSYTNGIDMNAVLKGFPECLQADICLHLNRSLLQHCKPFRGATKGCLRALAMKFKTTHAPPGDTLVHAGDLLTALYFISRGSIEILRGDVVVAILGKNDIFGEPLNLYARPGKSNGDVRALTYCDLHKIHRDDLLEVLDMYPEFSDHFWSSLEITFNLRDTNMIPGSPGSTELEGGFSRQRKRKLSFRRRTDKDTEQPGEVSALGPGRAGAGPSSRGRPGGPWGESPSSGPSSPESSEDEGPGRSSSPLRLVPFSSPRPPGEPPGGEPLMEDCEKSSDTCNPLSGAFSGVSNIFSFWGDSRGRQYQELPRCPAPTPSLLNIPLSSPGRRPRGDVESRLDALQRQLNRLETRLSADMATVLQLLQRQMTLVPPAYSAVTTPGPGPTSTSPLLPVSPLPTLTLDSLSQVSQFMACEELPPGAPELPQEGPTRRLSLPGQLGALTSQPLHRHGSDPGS", "test": "primary screen, population patch clamp on CHO cells stably expressing hERG; higher = less effect of the substance", "units": {"hERG current change (%, negative = inhibition) at 10uM": "%"}, "values": [{"compound": "CCOCCCNC(=O)C(NC(=O)c1ccccn1)c1ccc(C)cc1", "note": "(stereo not shown)", "hERG current change (%, negative = inhibition) at 10uM": -0.00042}, {"compound": "COc1ccc(-c2cc(CNS(=O)(=O)c3ccc(NC(C)=O)cc3)on2)cc1", "hERG current change (%, negative = inhibition) at 10uM": 18.6}, {"compound": "Cc1ccc(C)c(N2CCN(CCCNC(=O)CCn3c(=O)c4cccn4c4cccnc43)CC2)c1", "hERG current change (%, negative = inhibition) at 10uM": -70}, {"compound": "O=C(NCCCN1CCN(c2ccc(F)cc2)CC1)Nc1ccc([N+](=O)[O-])cc1", "hERG current change (%, negative = inhibition) at 10uM": -73.9}, {"compound": "CCCN1CCC(=O)N(CCOc2ccccc2)CC1", "hERG current change (%, negative = inhibition) at 10uM": -6.3}, {"compound": "CCOC(=O)Cc1csc(NS(=O)(=O)c2ccc([N+](=O)[O-])cc2)n1", "hERG current change (%, negative = inhibition) at 10uM": 7.89}, {"compound": "CCCCC(=O)Nc1ccc(N2CCN(C(=O)c3ccco3)CC2)cc1", "hERG current change (%, negative = inhibition) at 10uM": -18.1}, {"compound": "CCOC(=O)c1ccc(NC(=S)N2CCN(CCN=CC3=C(O)CC(c4ccccc4)CC3=O)CC2)cc1", "note": "(stereo not shown)", "hERG current change (%, negative = inhibition) at 10uM": -19.9}, {"compound": "CC(NC(=O)C1CCN(S(=O)(=O)c2ccc(Br)s2)CC1)c1ccccc1", "note": "(stereo not shown)", "hERG current change (%, negative = inhibition) at 10uM": -0.752}, {"compound": "Cc1cc(/C=C2\\C(=O)NC(=O)N(Cc3ccccc3Cl)C2=O)c(C)n1-c1ccc(C(=O)O)cc1", "hERG current change (%, negative = inhibition) at 10uM": 46}, {"compound": "O=C1CCCCC1Sc1nnc(Nc2ccccc2)s1", "note": "(stereo not shown)", "hERG current change (%, negative = inhibition) at 10uM": -7.47}, {"compound": "Cc1ccccc1OCC(O)CN1CCCCC1.Cl", "note": "(stereo not shown)", "hERG current change (%, negative = inhibition) at 10uM": 9.68}, {"compound": "CCN1CCN(Cc2ccc(NC(=O)c3cc(NC(=O)c4cc(-c5ccc(OC)cc5)n[nH]4)cc(OC)c3)cc2C(F)(F)F)CC1", "hERG current change (%, negative = inhibition) at 10uM": 11.9}, {"compound": "Cc1ccc(C(=O)NCCNC(=O)CN2CCCC2)cc1", "hERG current change (%, negative = inhibition) at 10uM": 5.16}, {"compound": "Cc1cc(/C=N/n2cnnc2)c(C)n1-c1ccccc1", "hERG current change (%, negative = inhibition) at 10uM": -4.02}, {"compound": "Cc1ccsc1-c1nc(CSCC(=O)N2CCN(c3ccccc3)CC2)c(C)o1", "hERG current change (%, negative = inhibition) at 10uM": -21.1}, {"compound": "O=C1c2ccccc2C(=O)N1CCN1CCCCC1", "hERG current change (%, negative = inhibition) at 10uM": -6.2}, {"compound": "O=c1c2ccccc2n2c(=S)[nH]nc2n1-c1ccccc1", "hERG current change (%, negative = inhibition) at 10uM": 38.4}, {"compound": "O=C(CCCCCNC(=O)N1CCn2c1nc1ccccc12)NCc1ccccc1Cl", "hERG current change (%, negative = inhibition) at 10uM": -16.6}, {"compound": "CSc1ccc(CN(C)C(=O)C2CCN(C(=O)Nc3ccccc3)CC2)cc1", "hERG current change (%, negative = inhibition) at 10uM": -67.4}, {"compound": "CC(=O)NC(Cc1ccc(F)cc1)C(=O)NC1CCN(c2nnnn2-c2ccccc2)CC1", "note": "(stereo not shown)", "hERG current change (%, negative = inhibition) at 10uM": -41}, {"compound": "Cc1ccc(CS(=O)Cc2ccc(C(=O)NCCc3ccccc3)o2)cc1", "note": "(stereo not shown)", "hERG current change (%, negative = inhibition) at 10uM": -7.62}, {"compound": "CC(C)CN1C2CCCC1CC(NC(=O)c1ccc([N+](=O)[O-])cc1)C2", "note": "(stereo not shown)", "hERG current change (%, negative = inhibition) at 10uM": -78.3}, {"compound": "Cc1ccccc1-c1cc(C(=O)N2CCCC2)c2ccccc2n1", "hERG current change (%, negative = inhibition) at 10uM": -47.9}, {"compound": "COc1cccc(CC2(CO)CCN(Cc3cccn3-c3cccnc3)CC2)c1", "hERG current change (%, negative = inhibition) at 10uM": -47.7}, {"compound": "Cc1ccc(NC(=O)COC(=O)CCc2ccccc2)c(Cl)c1", "hERG current change (%, negative = inhibition) at 10uM": 27.1}, {"compound": "CCn1c(SCC(=O)Nc2nc(-c3ccc(C)cc3)cs2)nnc1-c1ccccc1", "hERG current change (%, negative = inhibition) at 10uM": -1.44}, {"compound": "Nc1c(S(=O)(=O)c2ccccc2)c2nc3ccccc3nc2n1CCN1CCOCC1", "hERG current change (%, negative = inhibition) at 10uM": -38.2}, {"compound": "COC(=O)C1=C(C)NC2=C(C(=O)CC(C)(C)C2)C1c1cnn(C)c1C", "note": "(stereo not shown)", "hERG current change (%, negative = inhibition) at 10uM": 15.6}, {"compound": "O=C(c1ccc(F)cc1)n1c(=S)nc2ccccn21", "hERG current change (%, negative = inhibition) at 10uM": -1.25}, {"compound": "O=C(Cc1coc2cc3c(cc12)CCC3)NCC1(N2CCCCC2)CCCCC1", "hERG current change (%, negative = inhibition) at 10uM": -76.9}, {"compound": "COc1ccc(CCCC(=O)N/N=C\\c2cccs2)cc1", "hERG current change (%, negative = inhibition) at 10uM": 27.2}, {"compound": "O=C(Cc1ccccc1)Nc1ccc(NC(=O)c2ccc(Br)cc2)cc1", "hERG current change (%, negative = inhibition) at 10uM": 15.4}, {"compound": "O=C(c1ccc(Cl)cc1)N1CCN(c2ccc([N+](=O)[O-])c(NCc3cccnc3)c2)CC1", "hERG current change (%, negative = inhibition) at 10uM": -50.1}, {"compound": "COc1ccc(CCNC(=O)Cc2nn(C)c(=O)c3ccccc23)cc1OC", "hERG current change (%, negative = inhibition) at 10uM": 0.902}, {"compound": "O=C(c1cc(COc2ccc(F)cc2Cl)on1)N1CCC(OCc2cccnc2)CC1", "hERG current change (%, negative = inhibition) at 10uM": -75.8}, {"compound": "CCOCCCn1c(SCC(=O)Nc2ccccc2OC)nc2ccccc2c1=O", "hERG current change (%, negative = inhibition) at 10uM": -45}, {"compound": "CC/C(O)=C1\\C(=O)CCCC1=NCCc1c(C)[nH]c2ccc(C)cc12", "hERG current change (%, negative = inhibition) at 10uM": -14}, {"compound": "COc1cccc(CN2CCN(c3ncccn3)CC2)c1OC", "hERG current change (%, negative = inhibition) at 10uM": -3.3}, {"compound": "COC(=O)N/N=C/c1ccccc1Cl", "hERG current change (%, negative = inhibition) at 10uM": 19.4}, {"compound": "Cc1cccc(-n2nc(C(=O)c3ccco3)cc(-c3nc4ccccc4[nH]3)c2=N)c1", "hERG current change (%, negative = inhibition) at 10uM": -65.7}, {"compound": "COc1ccc(C(=O)C2CCCN(Cc3cnc(C)s3)C2)c(OC)c1", "note": "(stereo not shown)", "hERG current change (%, negative = inhibition) at 10uM": -42.3}, {"compound": "O=C(NC(=S)Nc1cc(C(F)(F)F)ccc1N1CCOCC1)c1ccco1", "hERG current change (%, negative = inhibition) at 10uM": 3.6}, {"compound": "CCN(Cc1ccncc1)C(=O)c1cc(COc2c(F)cccc2F)on1", "hERG current change (%, negative = inhibition) at 10uM": -36}, {"compound": "O=C1CC(c2ccccc2)CC(O)=C1C=NC1CCCCCC1", "note": "(stereo not shown)", "hERG current change (%, negative = inhibition) at 10uM": 6.58}, {"compound": "CCc1nn2c(=O)cc(CSCC(=O)Nc3ccccc3F)nc2s1", "hERG current change (%, negative = inhibition) at 10uM": 11.3}, {"compound": "CCC(C)n1c(-c2ccco2)nc2nc3ccccc3nc21", "note": "(stereo not shown)", "hERG current change (%, negative = inhibition) at 10uM": -3.86}, {"compound": "Cc1ccc(NS(=O)(=O)c2ccc(NC(=O)[C@@H]3CCCC[C@@H]3C(=O)O)cc2)c(C)c1", "hERG current change (%, negative = inhibition) at 10uM": 18}, {"compound": "CCN(CC)CCN1C(=O)c2ccccc2NC1c1ccc(Br)cc1", "note": "(stereo not shown)", "hERG current change (%, negative = inhibition) at 10uM": -85.7}, {"compound": "CCOc1ccc(C(=O)NC(=S)NCc2cccnc2)cc1[N+](=O)[O-]", "hERG current change (%, negative = inhibition) at 10uM": -2.86}, {"compound": "CN(Cc1nc2ccccc2[nH]1)C(=O)C1CCC(=O)N(CCc2cccc(F)c2)C1", "note": "(stereo not shown)", "hERG current change (%, negative = inhibition) at 10uM": 4.23}, {"compound": "Cc1ccc(-c2nnc(Cc3ccc([N+](=O)[O-])cc3)o2)cc1", "hERG current change (%, negative = inhibition) at 10uM": -64.9}, {"compound": "COc1ccc(Br)cc1CN1CCN(C(=O)c2ccc(OC)c(OC)c2)CC1.O=C(O)C(=O)O", "hERG current change (%, negative = inhibition) at 10uM": -38.1}, {"compound": "CNCC1(c2ccccc2)CCCC1.Cl", "hERG current change (%, negative = inhibition) at 10uM": 15.1}, {"compound": "COc1ccc(/C=N/NC(=O)c2cc(-c3cccn3C)n[nH]2)cc1OC", "hERG current change (%, negative = inhibition) at 10uM": -27.5}, {"compound": "CN1CCN(CCNC(=O)c2ccc3nc(-c4ccc(F)cc4)c(-c4ccc(F)cc4)nc3c2)CC1", "hERG current change (%, negative = inhibition) at 10uM": -50.6}, {"compound": "CCN(CC(=O)NCc1ccc(F)cc1)Cc1nc2ccccc2c(=O)[nH]1", "hERG current change (%, negative = inhibition) at 10uM": -56.5}, {"compound": "CC1CC(C)CN(S(=O)(=O)c2ccc3c(c2)oc(=O)n3CC(=O)N(C)Cc2ccccc2)C1", "note": "(stereo not shown)", "hERG current change (%, negative = inhibition) at 10uM": 7.04}]}]}
